Growth data for 13 molecules are collected here from PubChem BioAssay (NCI).

Test systems include DU-145 prostate; K-562 leukemia; MALME-3M melanoma; MDA-MB-231 breast; RXF 393 renal; SF-268 CNS; SF-295 CNS; SF-539 CNS; UACC-257 melanoma; M14 melanoma.
Test in all cases: NCI-60 one-dose screen, 48 h (100 = growth as untreated, 0 = no growth, -100 = all killed)
Conditions in all cases: 10 µM unless noted

The panel holds about 83,000 compounds, 20% with a hit somewhere; the sample as a whole holds those more often.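 Single-dose data. Exposure time 48 hours. Values below 10 considered active.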 Unmarked numbers belong to inactive results. Active and inactive are the calls of the source.

With `Fc1cccc(NCOOC2(OOCNc3cccc(F)c3)CCCCC2)c1`, the growth with DU-145 prostate was 98.6%; in the test with K-562 leukemia, 41.3%; in the test on MALME-3M melanoma, 101%; with MDA-MB-231 breast it was 103%; with RXF 393 renal, 108%; with SF-268 CNS it was 93%. The growth in the test with SF-295 CNS was 94.3%; in the test with SF-539 CNS, 91.2%; in the test on UACC-257 melanoma it was 88.7%; in the test with M14 melanoma it was 91.6%.

Take `CC12CCC3C(CCC4=CC(=O)CCC43CF)C1CCC2=O` (stereo not given): the growth in the test with DU-145 prostate is 116%; in the test with K-562 leukemia it was 93.5%; with MALME-3M melanoma, 94.2%; in the test with MDA-MB-231 breast, 118%; with RXF 393 renal it was 67.7%; with SF-268 CNS it was 110%. Also, the growth was 106% in the test with SF-295 CNS, 106% in the test with SF-539 CNS, 97% with UACC-257 melanoma and 103% in the test on M14 melanoma.

In the case of `O=C1NC(=O)C(=Cc2cn(CCCCCCn3c4ccccc4c(=O)c4ccccc43)c3ccccc23)C(=O)N1`, the growth in the test with DU-145 prostate is 96.8%; with K-562 leukemia, 77.4%; with MALME-3M melanoma, 95.8%; in the test on MDA-MB-231 breast, 69.1%; with RXF 393 renal, 127%; with SF-268 CNS, 94.5%. Further, the growth was 65.7% in the test on SF-295 CNS, 93% in the test on SF-539 CNS, 104% in the test on UACC-257 melanoma and 94.1% with M14 melanoma.

`CSc1nc(Cl)cc(N2CC2)n1`: the growth in the test on DU-145 prostate was 110%; in the test on K-562 leukemia it was 120%; in the test with MALME-3M melanoma it was 105%; with MDA-MB-231 breast, 106%; in the test on RXF 393 renal, 111%; with SF-268 CNS it was 99.1%. For the same molecule, the growth with SF-295 CNS was 115%; in the test with SF-539 CNS it was 98.8%; with UACC-257 melanoma, 107%; in the test on M14 melanoma, 114%.

With `O=[N+]([O-])c1cc([N+](=O)[O-])c(Cl)cc1Cl`, the growth in the test on DU-145 prostate is -85.3% (active); in the test on K-562 leukemia, -9.49% (active); in the test with MALME-3M melanoma, -68.4% (active); in the test on MDA-MB-231 breast, -86.5% (active); with RXF 393 renal, -90.6% (active); in the test on SF-268 CNS, -80.2% (active). Moreover, the growth with SF-295 CNS is -70.4% (active); with SF-539 CNS, -83.2% (active); in the test on UACC-257 melanoma it was -68.9% (active); in the test on M14 melanoma it was -96.8% (active).

Regarding `COC(=O)[C@@H](C)C[C@H](Cc1ccccc1)NC(=O)c1nc([C@@H](C[C@H](C(C)C)N(C)C(=O)[C@@H](NC(=O)[C@H]2CC(=O)CCN2C)C(C)C)OC(C)=O)sc1C(C)C`, the growth in the test with DU-145 prostate is -11.3% (active); in the test on K-562 leukemia it was 12.3%; in the test with MALME-3M melanoma, 44.3%; with MDA-MB-231 breast, 6.36% (active); with RXF 393 renal it was 6.58% (active); in the test with SF-268 CNS it was 20%. The growth with SF-295 CNS was -1.71% (active); with SF-539 CNS, -18% (active); with UACC-257 melanoma, 77.6%; with M14 melanoma it was -10.3% (active).

As to `C[Se]C(=O)c1ccccc1OC(C)=O`, the growth in the test on DU-145 prostate was 76.9%; in the test on K-562 leukemia, 74.8%; in the test on MALME-3M melanoma, 68.7%; in the test with MDA-MB-231 breast, 68.3%; in the test on RXF 393 renal, 11.7%; with SF-268 CNS, 18.3%. Besides, the growth with SF-295 CNS was 48.6%; with SF-539 CNS it was 50.3%; in the test on UACC-257 melanoma it was 49.1%; in the test with M14 melanoma, 20.8%.

Turning to `Cc1c(C)c([N+](=O)[O-])c(C)c(C)c1[N+](=O)[O-]`, the growth with DU-145 prostate was 108%; in the test with K-562 leukemia it was 102%; in the test with MALME-3M melanoma, 138%; with MDA-MB-231 breast, 108%; with RXF 393 renal it was 112%; in the test with SF-268 CNS it was 100%. Moreover, the growth with SF-295 CNS is 101%; with SF-539 CNS it was 108%; in the test on UACC-257 melanoma, 99.5%; with M14 melanoma it was 115%.

With `CC[C@H](NC(=O)[C@H]1CCCCN1C)C(=O)N(C)[C@H](C[C@@H](OC(C)=O)c1nc(C(=O)N[C@@H](Cc2ccccc2)C[C@H](C)C(=O)O)cs1)C(C)C`, the growth in the test with DU-145 prostate was 0.513% (active); with K-562 leukemia, 6.94% (active); in the test with MALME-3M melanoma, 76%; in the test with MDA-MB-231 breast it was 9.34% (active); in the test with RXF 393 renal, 43.2%; with SF-268 CNS, 30.2%. Besides, the growth in the test with SF-295 CNS was 0.548% (active); in the test on SF-539 CNS it was -12.1% (active); in the test with UACC-257 melanoma, 52.9%; in the test on M14 melanoma, -10.4% (active).

For `CO[C@H]1CC[C@@]2(C)C(=CC[C@@H]3[C@@H]2CC[C@]2(C)C(=O)C(=O)C[C@@H]32)C1`, the growth with DU-145 prostate is 116%; in the test on K-562 leukemia, 101%; in the test with MALME-3M melanoma, 111%; with MDA-MB-231 breast, 103%; with RXF 393 renal, 26.3%; in the test with SF-268 CNS, 103%. For the same molecule, the growth in the test on SF-295 CNS was 110%; in the test with SF-539 CNS it was 104%; with UACC-257 melanoma, 120%; in the test with M14 melanoma, 102%.

For `CCN1C(=O)C(=C/C=C/c2ccccc2)C(=O)N(CC)C1=O`, the growth with DU-145 prostate was 76.4%; in the test on K-562 leukemia it was 79.4%; with MALME-3M melanoma, 82.5%; with MDA-MB-231 breast, 86.4%; in the test on RXF 393 renal, 109%; with SF-268 CNS, 72.5%. Also, the growth in the test with SF-295 CNS was 105%; in the test on SF-539 CNS, 109%; in the test on UACC-257 melanoma, 93.9%; in the test on M14 melanoma it was 82.5%.

Consider `CC[C@H](C)[C@H](NC(=O)C12C3C4C1C1C2C3C41NC(C)=O)C(=O)N(C)[C@H](C[C@@H](OC(C)=O)c1nc(C(=O)N[C@@H](Cc2ccccc2)C[C@H](C)C(=O)OC)cs1)C(C)C` (stereo not given in full), for which the growth is 1.99% (active) with DU-145 prostate; 8.82% (active) in the test on K-562 leukemia; 58.6% in the test on MALME-3M melanoma; 22.1% in the test on MDA-MB-231 breast; 41.9% with RXF 393 renal; 27.5% in the test on SF-268 CNS. In addition, the growth in the test on SF-295 CNS is 13%; in the test on SF-539 CNS, 5.34% (active); with UACC-257 melanoma, 44.2%; with M14 melanoma it was 1.02% (active).

On to `O=C1C(N2CC2)=C(N2CC2)C(=O)C(N2CC2)=C1N1CC1`, for which the growth with DU-145 prostate was -15.5% (active); with K-562 leukemia, 29.2%; in the test on MALME-3M melanoma, -67.5% (active); in the test on MDA-MB-231 breast, 93.3%; in the test with RXF 393 renal, -73.4% (active); in the test on SF-268 CNS, 19.9%. Further, the growth was -17.9% (active) with SF-295 CNS, -67.1% (active) in the test with SF-539 CNS, -44.1% (active) in the test with UACC-257 melanoma and -82.4% (active) in the test on M14 melanoma.
